Screening data deposited in PubChem BioAssay by National Center for Advancing Translational Sciences (NCATS).
A selection: hits, their analogues and other compounds. The true share with any hit is near 8.1%.
SW480 rereplic = induces DNA re-replication in SW480 colon adenocarcinoma cells | hit rate 1.8% among 340,000 | SW480 DNA re-replication, Hoechst DNA content imaging, 48 h | AID 624297 | Potency, µM (titrated, usually from 46.1 µM), inactives show top-dose re-replication activation, most hits filed as activators; also: % of control where 0% means no effect; nearly all actives have a fitted effect of over 55% in size
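Treated cells incubate 48 hr (37 C, 5% CO2), are stained 40 min with Hoechst, and nuclear fluorescence is enumerated; a rise in nuclei with high DNA signal marks re-replication.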
MCF10A rerep = DNA re-replication induction in MCF 10a cells; MCF 10A DNA re-replication, Hoechst nuclear intensity, 48 h; Potency, µM (highest dose often 46.1 µM), for inactives: at the highest dose activity, positive = re-replication, usual class: activators; hit rate 2.9% among 350,000; also: % of control where 0% means no effect; nearly all actives have a fitted effect of over 50% in size
KB-V1 MDR tox = KB-V1 MDR subline cytotoxicity; Potency, µM (highest dose often 46.1 µM), most hits filed as cytotoxic; KB-V1 MDR cells viability, CellTiter-Glo, 72 h; hit rate 3.4% among 400,000; also: % is scaled to controls: 0 for no effect and ±100 for the full control effect; nearly all actives have a fitted effect of over 60% in size
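Cytotoxicity via CellTiter-Glo luminescence after 72 h compound exposure at 37 degrees C. Cells: drug-selected KB-V1 line, DMEM phenol-red free plus 10% FBS. Compounds tested at multiple concentrations; normalized data fitted to concentration-effect curves.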
ELG1 DNA repair = inhibitors of ELG1-dependent DNA repair in HEK293T cells; HEK293T ELG1-luciferase reporter, luminescence, 16 h; DNA damage induced by 5-fluorouridine; Potency, µM (doses to about 46.1 µM), for inactives: at the highest dose activity change, negative = inhibition, usual class: inhibitors; hit rate 2.3% among 330,000; AID 504467; also: % is scaled to controls: 0 for no effect and ±100 for the full control effect; nearly all actives have a fitted effect of over 55% in size
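Quantitative HTS, concentration-response format. 2,000 cells/well co-treated with 5-fluorouridine and compound, 16 hr in 5% CO2 at 37 °C; ONE-Glo luminescence read after 30 min.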
KB-3-1 cytotox = KB-3-1 parental cell cytotoxicity; hit rate 1.4% among 400,000; KB-3-1 viability, CellTiter-Glo ATP luminescence, 72 h; Potency, µM (highest dose often 46.1 µM), usual class: cytotoxic; also: % is scaled to controls: 0 for no effect and ±100 for the full control effect; nearly all actives have a fitted effect of over 60% in size
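Parental KB-3-1 viability, qHTS format: 72 h compound exposure, 37 °C; CellTiter-Glo; media-only wells and DMSO plates as controls; concentration-effect fits on corrected data.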
* hit, by the source's call; i = inactive; ? = inconclusive; . = no result given; [ ] = another dose, or the depositor's remark. Calls follow the shape of the dose curve; as a rule, active = well fitted curve in the direction sought with a large enough effect; inconclusive = small, poorly fitted or top-dose-only effect, or another doubt; inactive = no such curve, though single readings can be large; an effect the other way counts as inactive or inconclusive. Potency is read from the fitted curve at half-maximal effect.

SMILES	SW480 rereplic	MCF10A rerep	KB-V1 MDR tox	ELG1 DNA repair	KB-3-1 cytotox
O=C(C1CCC(Cn2c(=S)[nH]c3ccccc3c2=O)CC1)N1CCN(c2ccccc2)CC1 (configuration not stated)	0%	?	i	.	i
COc1ccccc1CNc1ncnc2c1nc1n2CCCC1	.	.	?	.	i
CC1=NN(C(=O)c2ccoc2C)C(O)(C(F)(F)F)C1 (configuration not stated)	-56%	?	i	?	i
COc1ccc(-n2ccnc2SCC(=O)NC2CCCC2)cc1	-1%	7%	i	-2%	i
CC(=O)c1ccc(OCCCN2CCCCC2)cc1	-15%	1%	?	?	i
Cc1ccc(NC(=O)C2CC(=O)N(C(C)c3ccccc3)C2)cc1 (configuration not stated)	0%	2%	18µM*	23%	i
Cn1c(N)c(C(=O)COC(=O)c2cc(-c3ccco3)nc3ccccc23)c(=O)n(C)c1=O	5%	-5%	i	12µM*	i
Cc1ccc(CSCCNC(=O)CSCc2ccc([N+](=O)[O-])cc2)cc1	17%	-6%	i	1%	i
CCCCN(CCCC)CC(O)c1cc(Cl)cc2c1-c1ccc(Cl)cc1/C2=C/c1ccc(Cl)cc1 (configuration not stated)	?	10%	.	.	.
O=C(c1ccccc1)C(c1ccccc1)[n+]1csc2ccccc21 (configuration not stated)	.	.	i	.	i
Cc1cccc(N2CCN(C(=O)c3ccncc3)CC2)c1C	12µM*	?	5.8µM*	?	10µM*
Cc1c(C(=O)N2CCC(C)CC2)sc2ncnc(N3CCN(c4ccccc4)CC3)c12	-6%	8%	4.6µM*	19%	i
CNC(=O)OCc1nc(SSC(C)(C)C)n(C)c1COC(=O)NC	4.1µM*	2.9µM*	i	.	?
Cc1ccccc1OCCNc1cc(N2CC(C)NC(C)C2)ccc1[N+](=O)[O-] (configuration not stated)	4%	-4%	21µM*	-19%	?
CN(CC1COc2ccccc2O1)C(=O)c1cccc(S(=O)(=O)N2CCCC2)c1 (configuration not stated)	1%	0%	8.2µM*	1%	i
Cc1cc(C)c(NC(=O)C2CCN(C(=O)c3ccco3)CC2)c(C)c1	-1%	-1%	i	18%	i
Cc1nc2c(C)c(C)c(C)c(C)c2nc1C	68%	?	i	10%	i
CC(/C=N/n1c(-c2ccccn2)n[nH]c1=S)=C\c1ccccc1	-3%	8%	i	?	?
COc1ccc(C(=O)C2CCN(C(=O)c3ccc(OC)cc3)CC2)cc1	1%	12%	6.5µM*	-7%	?
CCOC(=O)c1sc(N/N=C/c2ccccc2)nc1C	?	?	i	?	i
Cc1cc(N2CCCCC2)n2ncc(-c3ccccc3)c2n1	10%	?	?	?	i
O=C(Nc1ccc(S(=O)(=O)N2CCOCC2)cc1)c1cc([N+](=O)[O-])ccc1Cl	16%	5%	i	?	?
COc1ccc(CC(=O)Nc2cccc(SC)c2)cc1OC	-3%	-1%	15µM*	5.2µM*	?
O=C(CSCc1ccc(Br)cc1)Nc1ccc(S(=O)(=O)N2CCOCC2)cc1	-3%	-4%	21µM*	-19%	i
Nc1cc(N)nc(SCCOc2ccccc2F)n1	0%	17%	23µM*	?	i
SMILES	SW480 rereplic	MCF10A rerep	KB-V1 MDR tox	ELG1 DNA repair	KB-3-1 cytotox
CCOc1ccc2[nH]c(=O)c(CN(Cc3ccc(F)cc3)C(=O)c3ccco3)cc2c1	?	?	15µM*	?	16µM*
CN(C)CC(CCC(CN(C)C)C(=O)c1ccccc1)C(=O)c1ccccc1 (configuration not stated)	?	?	8.2µM*	?	16µM*
CCN(CC)C1CCN(C(=O)c2ccc(OC3CCN(Cc4ccccn4)CC3)cc2)C1 (configuration not stated)	-1%	8%	i	?	i
C=CCc1c(C)nc(-c2ccccc2)nc1Nc1ccccc1O	6%	23µM*	i	?	i
Cc1ccccc1OCC1Cn2c(nc3c2c(=O)n(C)c(=O)n3C)O1 (configuration not stated)	-7%	15%	i	?	?
CN(C=O)c1cc([N+](=O)[O-])ccc1OCc1ccccc1	-1%	?	18µM*	.	i
O=C(c1ccc(COc2ccccc2Br)o1)N1N=C(C(F)F)CC1(O)C(F)F (configuration not stated)	-51%	?	23µM*	-25%	i
Cc1ccc(Nc2nc3ccccc3s2)c(C)c1	-2%	?	i	?	i
COc1ccc(CCNC(=O)c2coc(=O)c(Br)c2)cc1	?	5.8µM*	i	?	?
COc1cc(C2c3cc4c(cc3OC(NCCc3ccccc3)C2C)OCO4)cc(OC)c1OC (configuration not stated)	1µM*	1µM*	2.9µM*	.	4.1µM*
O=C(CC1CCCCC1)N1CCCC(c2nc(-c3ccc(S(=O)(=O)N4CCCC4)cc3)no2)C1 (configuration not stated)	-8%	?	8.2µM*	?	i
Cc1ccc(OCCSc2nc3ccccc3n2CC(=O)N2CCCCC2)c(C)c1	.	.	12µM*	.	?
COC(=O)c1sc(NC(=O)C2CCCO2)c(C(=O)OC)c1C (configuration not stated)	-4%	2%	i	?	i
COc1ccc(C(=O)Nc2nc3ccccc3s2)c(OC)c1	?	?	6.5µM*	3.7µM*	7.3µM*
O=S(=O)(Nc1ccc(S(=O)(=O)N2CCOCC2)cc1)c1ccc(Br)cc1	-5%	?	i	1%	i
Cn1c(N)c(C(=O)COC(=O)c2ccc(-c3ccccc3)cc2)c(=O)n(C)c1=O	-4%	?	i	23µM*	i
Cc1cccc(Cn2c(NCCO)nc3c2c(=O)n(C)c(=O)n3C)c1	-4%	-11%	4.1µM*	?	?
COc1ccc(CCN2C(=O)c3[nH]nc(-c4ccccc4O)c3C2c2cccc(Cl)c2)cc1 (configuration not stated)	4%[9.22 µM]	?	?	?	18µM*
Cc1cc(SCC#N)n2nc(C)c(-c3ccc(Cl)cc3)c2n1	1%	-7%	i	5%	i
FC(F)Sc1ccc(-n2cc(-c3ccc(Cl)cc3)[n+]3c2CCC3)cc1	1%	3%	i	-2%	18µM*
Cc1nn(Cc2ccc(F)cc2)c(C)c1NC(=O)c1cnn2c1NC(c1cccs1)CC2C(F)(F)F (configuration not stated)	3%	9%	21µM*	?	i
CC1CCN(c2ccc3nnc(CCC(=O)Nc4cccc(F)c4)n3n2)CC1	2%	8%	i	-1%	i
COc1cccc(NC(=O)Cn2cc(S(=O)(=O)N3CCCC3)c(S(=O)(=O)N3CCCC3)c2)c1	.	.	i	.	i
